Bioassay records from PubChem BioAssay.
SKKanGAS inh: blocks kanamycin growth of S. pyogenes SKKanGAS strain | BacTiter-Glo, 6 h | inhibition, % at 7.5 µM | actives 1.3% (n = 300,000) | AID 1662;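 active means mean replicate score, as percent of positive control median, at least 50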;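 further: strain carries kanamycin resistance gene driven by streptokinase promoter and grows in 40 µg/ml kanamycin; loss of luminescence reflects streptokinase promoter inhibition or plain growth inhibition; 0% = median of DMSO wells and 100% = positive control at its reference dose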
NALP3 yeast inh: inhibitors of NALP3 inflammasome in yeast; inhibition, % at 10 µM; AID 2825; actives 0.39% (n = 330,000); Yeast reconstituted NLRP3/ASC/caspase-1, beta-gal luminescence, 24 h;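 active means inhibition of 50% or more; inactive means inhibition below 50%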;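 further: plate controls were induced DMSO wells for no effect and uninduced yeast grown without galactose for full effect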
tim23-1 inh: inhibits growth of tim23-1 mutant yeast. S. cerevisiae tim23-1 growth, BacTiter-Glo luminescence, 24 h. actives 1.3% (n = 330,000). inhibition, % at 20 µM;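 active means growth inhibition of the mutant yeast at or above 50%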;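 further: temperature-sensitive mutant grown at 25 °C; plate controls were DMSO-treated mutant yeast for no effect and medium wells lacking yeast for full effect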
NALP1 inh: inhibitors of NALP1 inflammasome in yeast. S. cerevisiae NALP1/ASC/caspase-1 growth, X-gal OD620, 72 h. inhibition, % at 10 µM. actives 0.61% (n = 280,000). AID 2071; in the data active means inhibition mostly above about 24%, no sharp cut-off; inactive means mostly below about 32%
tim10-1 inh: inhibits growth of tim10-1 mutant yeast. S. cerevisiae tim10-1 ts strain growth, BacTiter-Glo, 24 h. inhibition, % at 20 µM. actives 2.2% (n = 330,000);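 active means inhibition of at least 40%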;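 further: mutant grown at 25 °C; 0% = DMSO wells with yeast and 100% = wells holding no yeast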
TIM10 inh: inhibits growth of TIM10 yeast strain; S. cerevisiae TIM10 strain growth, BacTiter-Glo luminescence, 24 h; inhibition, % at 10 µM; actives 1.4% (n = 330,000); AID 463195;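 active means inhibition of 40% or more at the single tested concentration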;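 further: wild-type TIM10 isogenic control strain grown at permissive 25 °C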
tim10-1 conf: confirmation of tim10-1 mutant yeast growth inhibitors; shares compounds with tim10-1 inh; S. cerevisiae tim10-1 ts strain growth, BacTiter-Glo, 24 h; inhibition, % at 20 µM; actives 56% (n = 7,400); AID 463213;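 active means inhibition of yeast growth at or above a set limit in either of two repeat tests at 20 µM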;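 further: tim10-1 mutant grown at permissive 25 °C to find synthetic lethal compounds; 0% = DMSO yeast wells and 100% = medium wells without yeast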
Numbers without * were called inactive; / = no result shown. Shown are actives, neighbours in structure and some others; about 4.9% of the full set was active somewhere.

SMILES	SKKanGAS inh	NALP3 yeast inh	tim23-1 inh	NALP1 inh	tim10-1 inh	TIM10 inh	tim10-1 conf
OCC1CCCN(c2nc(CN3CCCCC3)nc3scc(-c4ccccc4)c23)C1 (stereo not given)	-20	11	32	10	40*	17	14
Cc1cccc(C)c1NC(=O)CNC(=O)CN1C(=O)NC2(CCc3ccccc32)C1=O (stereo not given)	/	17	-14	/	-16	-5	/
O=C(C[C@@H]1C/C=C/CC[C@H](Cc2ccc(F)cc2)C(=O)OCCNC1=O)N[C@H](CO)Cc1ccccc1	/	-6	16	/	-2	6	/
COc1cc(C(c2c(C)[nH][nH]c2=O)c2c(C)[nH][nH]c2=O)ccc1OC(=O)c1cccc([N+](=O)[O-])c1	/	-15	4	-3	5	17	/
COc1ccc(-c2ncncc2-c2ccc(OC)c(OC)c2)c(O)c1	3	7	5	4	16	14	/
CC(C)N=C1NN=C(c2ccc(Cl)c(Cl)c2)CS1	44	15	36	21	48*	12	25
CC(C)c1ccc(S(=O)(=O)N2CCN(CC(=O)c3ccc(O)c(O)c3)CC2)cc1	5	7	24	7	50*	22	9
CCOC(=O)c1c(NC(=O)CN2CCOCC2)sc2c1CC(C)(C)OC2	-10	18	-3	24	-3	8	/
COc1ccc(OC)c(NC(=O)Nc2ccc3c(c2)OCO3)c1	34	17	36	14	40*	2	27
CC(=O)Nc1cccc(NC(=O)c2cccc(-c3ccc(O)cc3)c2)c1	9	17	3	25	5	-14	/
Cc1nn(-c2ccccc2)c(Cl)c1/C=N/NC(=O)OC(C)(C)C	-4	15	39	44	44*	-8	21
Cc1ccc(S(=O)(=O)N(C)C)cc1NC(=S)NC(C)CCCC(C)C (stereo not given)	-2	9	19	39	15	13	/
Cc1nn(Cc2ccc(Cl)cc2)c(C)c1NC(=O)c1noc2c1CCCCC2	1	12	38	10	43*	35	44*
CCCCOc1ccc(N=Cc2ccc[nH]2)cc1	0	12	5	19	-6	-8	/
COCc1cc(=O)c2ccccc2o1	/	5	10	/	-2	-9	/
CCC(=O)c1ccc(OCC(=O)NCC2(N3CCCCC3)CCCCC2)cc1	-9	10	12	14	3	10	/
O=C(N/N=C/c1ccc(F)cc1)c1cccc(NC(=O)c2ccccc2Cl)c1	3	17	33	4	28	13	/
Cn1ncc(Br)c1C(=O)N/N=C/c1ccc(OS(=O)(=O)c2ccccc2)cc1	5	9	30	3	45*	35	25
O=C(COc1ccc(F)cc1)NNC(=O)Cn1ccc(C(F)(F)F)n1	/	11	-17	/	-49	-6	/
Cc1ccccc1Cn1c(NC2CCCC2)nc2c1c(=O)[nH]c(=O)n2C	6	19	-2	/	4	14	/
CC1CCCN(C(=S)SCC(=O)c2cc(Br)cc(Br)c2O)C1 (stereo not given)	56*	-5	42	-7	50*	38	46*
CC1=C/C(=C(\c2cc(C)c(O)c(Br)c2)c2ccccc2S(=O)(=O)O)C=C(Br)C1=O	24	28	46	4	46*	33	44*
CCCOc1ccc(N/C=C/C(=O)c2cc(OC)c(OC)c(OC)c2)cc1	6	21	19	15	22	6	/
Cc1cccc(Cc2c(C)nc3c(C(=O)N4CCN(Cc5ccc6c(c5)OCO6)CC4)cnn3c2C)c1	8	12	25	-6	42*	31	16
Cc1occc1C(=O)O/N=C(\N)c1ccccc1	47	-11	44	/	28	24	/
SMILES	SKKanGAS inh	NALP3 yeast inh	tim23-1 inh	NALP1 inh	tim10-1 inh	TIM10 inh	tim10-1 conf
CCCCCCC(C)NC(=S)Nc1cc(S(=O)(=O)N(C)C)ccc1C (stereo not given)	6	1	4	17	41*	11	16
O=C(CN1CCN(S(=O)(=O)c2ccc(F)cc2)CC1)Nc1ccc(Cl)c(C(F)(F)F)c1	-8	4	31	-3	44*	15	39*
COc1ccc(OC)c(-c2csc(NC(=O)COC(=O)c3ccc(NC(=O)CC#N)cc3)n2)c1	/	7	7	/	-5	1	/
COC(=O)Sc1nc(N2CCOCC2)c2c(c1C#N)CC(C)(C)OC2	5	-5	6	11	45*	39	31*
NC(=O)c1cccc(N=Cc2cc(Cl)cc(Cl)c2O)c1	11	/	/	20	/	/	/
Cc1nn(Cc2ccc(Cl)cc2)c(C)c1NC(=O)c1ccc([N+](=O)[O-])cc1	-1	11	40	23	53*	16	41*
COC(=O)C1=C(C)N(c2cccc(Cl)c2)C(=O)C1	-2	24	34	8	52*	6	34*
Cc1ccc(S(=O)(=O)N(CC(=O)Nc2ccccc2)C(=O)N2CCN(C)CC2)cc1	0	15	-2	/	17	5	/
COc1cc2c(cc1OC)C(COc1cccc(C(F)(F)F)c1)NCC2 (stereo not given)	-4	24	40	14	47*	40	47*
CCOC(=O)c1ccc(NC(=O)c2sc3nc4n(c(=O)c3c2C)CCC4)cc1	62*	10	25	12	48*	13	28
NS(=O)(=O)c1ccc(NC(=S)NCCc2ccccc2)cc1	2	15	-1	-10	-1	-5	/
COc1ccc(-n2c(=S)[nH]c3ccccc32)cc1	4	26	26	5	42*	28	15
C[C@H]1CN([C@@H](C)CO)C(=O)c2cccc(NS(=O)(=O)c3ccc(F)cc3)c2O[C@H]1CN(C)S(=O)(=O)c1cn(C)cn1	/	6	10	/	8	-3	/
Cc1cccc(-c2noc(CCC(=O)NCCc3ccccc3)n2)c1	-5	28	20	7	11	7	/
S=C(NCc1ccco1)N1CCN(c2ccc(Cl)cc2)CC1	-8	22	31	14	49*	32	23
Cc1onc(-c2ccc3c(c2)OCO3)c1-c1ccc2[nH]ccc2c1	11	17	-6	-2	54*	-13	40*
COc1cc(SC)ccc1C(=O)NNC(=O)c1cc(C)oc1C	45	34	44	/	53*	23	26
CC(C)Nc1cc(C(F)(F)F)nc(-c2ccccn2)n1	1	2	-10	3	35	-13	/
O=C(Nc1c(C(=O)N2CCOCC2)cnn1-c1ccccc1)c1cccc(F)c1	-3	7	-10	0	8	-3	/
